# Rows were chosen to be rich in hits. Some 18% of all compounds tested hit in one or more screens of this group.
# TGFb SMAD3 inh – inhibitors of TGF-b signaling | 410,000 compounds, 1.2% hits | Potency, µM (titrated, usually from 46.1 µM), most hits filed as inhibitors | HepG2 CAGA-GFP TGF-b/SMAD3 reporter, GFP fluorescence, 18 h; TGF-beta stimulated, 500 pg/mL final; also: nearly all actives have a fitted effect of over 65% in size
#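 Using HEPG2 CAGA-GFP reporter cells at 1000 cells/well, we pinned test compounds, stimulated with recombinant TGF-beta (500 pg/mL final) and measured total well GFP after 18 h.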
# TDP1 inh – inhibitors of human tyrosyl-DNA phosphodiesterase TDP1. recombinant TDP1, AlphaScreen DNA substrate cleavage. 350,000 compounds, 0.28% hits. Potency, µM (highest dose often 130 µM), most hits filed as inhibitors; also: nearly all actives have a fitted effect of over 40% in size
# Target sequence (Q9NUW8 whole entry, looked up): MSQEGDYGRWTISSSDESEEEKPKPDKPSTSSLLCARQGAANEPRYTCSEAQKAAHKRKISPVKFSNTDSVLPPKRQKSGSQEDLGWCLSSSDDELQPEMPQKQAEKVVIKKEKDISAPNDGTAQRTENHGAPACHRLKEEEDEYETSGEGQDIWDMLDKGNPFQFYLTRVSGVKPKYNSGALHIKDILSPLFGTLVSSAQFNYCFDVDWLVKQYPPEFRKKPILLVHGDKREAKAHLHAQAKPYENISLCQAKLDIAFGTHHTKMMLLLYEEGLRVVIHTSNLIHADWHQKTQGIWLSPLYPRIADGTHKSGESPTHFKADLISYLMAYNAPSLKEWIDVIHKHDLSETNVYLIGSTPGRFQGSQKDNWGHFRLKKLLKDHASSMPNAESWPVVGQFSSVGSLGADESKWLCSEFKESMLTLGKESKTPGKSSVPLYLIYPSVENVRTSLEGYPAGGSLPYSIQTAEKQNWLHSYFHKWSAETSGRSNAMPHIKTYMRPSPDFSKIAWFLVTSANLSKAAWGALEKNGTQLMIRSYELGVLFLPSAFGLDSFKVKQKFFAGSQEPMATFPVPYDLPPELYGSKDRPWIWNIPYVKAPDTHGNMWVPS
#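 Recombinant human Tdp1 (E. coli-expressed, 1 nM final) preincubated with compounds 15 min at room temperature, then 5'-biotin/3'-phosphotyrosine-FITC DNA substrate (15 nM final) added for 5 min. AlphaScreen beads (10 ug/ml final) added 10 min; cleavage lowers signal.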
# DT40 TDP1 no CPT – qHTS for Inhibitors of human tyrosyl-DNA phosphodiesterase 1 (TDP1): qHTS in cells in absence of CPT | DT40 Tdp1-/- hTDP1 cells, no CPT, ATP luminescence, 48 h | Potency, µM (titrated, usually from 46.2 µM), usual class: inhibitors | 420,000 compounds, 15% hits | AID 686978, 2013; also: nearly all actives have a fitted effect of over 55% in size
#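 Cells were dispensed at 400 per well, compounds added by pin tool, plates incubated ≥48 hr at 37 °C, then CellTiter-Glo added for 30 min at room temperature before luminescence reading. Line: DT40 Tdp1-/- complemented with hTDP1; camptothecin omitted.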
# DT40 TDP1 CPT – growth inhibition of DT40 Tdp1-/-;hTDP1 cells with camptothecin (screen for TDP1 inhibitors). Potency, µM (top dose mostly 46.2 µM), most hits filed as inhibitors. 420,000 compounds, 12% hits. chicken DT40 Tdp1-/-;hTDP1 cells + 20 nM CPT, ATP luminescence, 48 h. AID 686979; also: nearly all actives have a fitted effect of over 55% in size
#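 Chicken DT40 Tdp1-/- cells complemented with human TDP1, 400 cells/well, exposed to compounds plus 20 nM camptothecin for at least 48 h at 37 C; viability read as ATP content by CellTiter-Glo luminescence.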
# HepG2 viability – kills HepG2 cells in TGF-b inhibitor counter-screen; Potency, µM (highest dose often 46.1 µM), actives largely listed as cytotoxic; HepG2 CAGA-GFP viability, ATP luminescence, 18 h; 410,000 compounds, 0.76% hits
#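 CellTiter-Glo luminescence gave cytotoxicity after 18 hours at 37 degrees C. The cells were HepG2 CAGA-GFP in 1% FBS DMEM, stimulated with 500 pg/mL TGF-beta after compound addition. %Activity was normalised to no-cell wells (complete cell-killing) and DMSO (no toxicity), and curves were fitted and classified.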
# IL-1B inflam inh – blocks inflammasome-driven IL-1 beta release; THP-1 LPS/ATP IL-1B secretion, AlphaLISA, 16 h; stronger effect = lower value; activity change, % at 57.5 µM; 360,000 compounds, 4.7% hits; in the data active = activity change below about -50%; inconclusive = mostly about -30% to -49%
#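 THP-1 cells pretreated 1 hr with compounds (up to 57.5 uM final), then stimulated with LPS (250 ng/mL final) plus ATP (1.25 mM final); secreted IL-1B measured by AlphaLISA after 16 hr, decreased signal indicating inhibition.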
# A number is an active result; . = inactive; ? = inconclusive; / = no result shown; ! = a repeat was not active; [ ] = another dose, or the depositor's remark. Unless noted, calls follow the shape of the dose curve; as a rule, active = well fitted curve in the direction sought with a large enough effect; inconclusive = small, poorly fitted or top-dose-only effect, or another doubt; inactive = no such curve, though single readings can be large; an effect the other way counts as inactive or inconclusive.
SMILES,TGFb SMAD3 inh,TDP1 inh,DT40 TDP1 no CPT,DT40 TDP1 CPT,HepG2 viability,IL-1B inflam inh
Nc1ncncc1-c1ccc(F)cc1,.,/,?,.,.,.
CC(NC(=O)CN(C)Cc1nc2ccccc2c(=O)[nH]1)c1ccccc1 (stereo unspecified),.,.,.,.,.,.
COc1ccccc1C(CNC(=O)C1CC(=O)N(Cc2ccc(C)cc2)C1)N1CCCC1 (stereo unspecified),.,.[0.505 µM],.,.,.,.
Nc1c(C(=O)N/N=C/c2ccc(OCc3ccccc3)cc2)cnn1-c1ccccc1,.,/,12µM,16µM,.,.
CC/C(=N\NC(=O)c1nnn(-c2nonc2N)c1-c1cccc(OC)c1)c1ccc(C)cc1,.,.,?,?,.,.
CCn1c(NC(=O)c2cccc(Cn3cc(Cl)cn3)c2)nc2ccccc21,?,.,14.6µM,14.6µM,.,.
COc1ccc(Nc2nc(N)c(C(=O)c3ccc(F)cc3)s2)cc1,.,/,0.581µM,0.731µM,.,.
CC1CCN(C(=O)CSc2nc(-c3ccc(F)cc3)cc(C(F)(F)F)n2)CC1,.,.,?,20.6µM,.,/
CCCN(C(=O)c1cc2c(=O)[nH]c3ccc(C)cc3c2s1)c1ccc(CC)cc1,.,.,.,.,.,/
CCN(CC(=O)Nc1ccccc1C(F)(F)F)C(=O)c1ccc(-n2nc(C)c(CCC(=O)OC)c2C)cc1,.,/,20.6µM,?,.,.
Cn1cc(C(=O)N/N=C/c2cccs2)c2ccccc21,.,.,8.2µM,.,.,.
N/C(=N\OC(=O)c1ccccc1)C(C(=O)NOC(=O)c1ccccc1)C1CCCCC1 (stereo unspecified),?,/,18µM,26µM,.,?
O=C(NCc1ccccc1)c1cc[n+](Cc2ccccc2)cc1,.,.,.,.,.,.
Cc1cc(-c2ccc(S(=O)(=O)Nc3cccc(C)c3C)s2)on1,.,.,2.59µM,2.91µM,.,/
COc1ccc(-c2nc(Cn3c(SCc4ccccc4F)nc4ccncc43)c(C)o2)cc1,.,.,14.6µM,?,.,.
S=C(NCCc1ccccc1)Nc1c(Cl)cccc1Cl,.,/,23µM,?,.,-64
CC(C)c1cnc2c(c1SCC(=O)Nc1ccc(OC(F)(F)F)cc1)c(=O)n(C)c(=O)n2C,.,.,8.2µM,9.2µM,.,/
O=C1N=C(N2CCOCC2)S/C1=C\c1ccncc1,.,/,.,.,.,.
O=C1C=CC(=O)c2c1ccc1c2ccc2ccccc21,/,.,/,/,/,/
CCN(CC)CCNC(=O)C1CCN(c2nn3cc(-c4ccc(F)cc4)nc3s2)CC1,?,.,3.3µM,5.2µM,.,/
CC(C)Oc1ccc(F)cc1-c1cc(C(=O)NC2CCCCC2)[nH]n1,.,/,14.6µM,?,.,.
Cc1cc(C)nc(SCC(=O)Nc2ccnc3ccccc23)n1,.,.,0.65µM,1.6µM,.,?
Cc1cccc(CSc2nc3c(sc4ccccc43)c(=O)n2CCC(=O)NC(C)C)c1,.,.,12µM,4.6µM,.,/
Oc1c(C(c2ccco2)N2CCN(C(c3ccccc3)c3ccccc3)CC2)sc2ncnn12 (stereo unspecified),.,.,20.6µM,?,.,-64.4
Cc1nc(-c2ccc(C#N)cc2)cs1,.,.,.,.,.,.
SMILES,TGFb SMAD3 inh,TDP1 inh,DT40 TDP1 no CPT,DT40 TDP1 CPT,HepG2 viability,IL-1B inflam inh
CCOC(=O)c1sc2ncnc(N3CCN(C)CC3)c2c1C,.,.,?,?,.,?
CN1CCN(c2ncnc3ccc(-c4ccccc4Cl)cc23)CC1,/,/,21µM,16µM,/,/
CC(=O)C1=CCC(c2cccc(Cl)c2)N(S(=O)(=O)c2ccc(C)cc2)C1 (stereo unspecified),?,/,10µM,15µM,.,-85
Cc1nc2ccccc2n1CCc1nc2c3ccccc3nc(SCc3ccc(F)cc3)n2n1,.,.,.,.,.,/
COc1ccc([N+](=O)[O-])cc1NC(=S)NC(C)=O,.,.,?,?,.,.
O=C(NCc1cccc(F)c1)c1ccc(CS(=O)c2ccccc2Cl)o1 (stereo unspecified),.,.,23.1µM,16.4µM,.,/
ClCc1csc(-c2ccccc2Cl)n1,.,/,18µM,12µM,.,.
Cc1c(NC(=O)c2cc(=O)[nH]c3ccccc23)c(=O)n(-c2ccccc2)n1C,.,.,.,.,.,.
CCc1ccc(C(=O)c2cnc3ccc(C)cc3c2S(=O)(=O)c2ccc(OC)cc2)cc1,.,.,18µM,23µM,.,/
Cc1cc(C)n(C2CC(=O)N(c3ccc(Cl)c(Cl)c3)C2=O)n1 (stereo unspecified),.,.,.,.,.,.
COc1ccc(N2CC(C(=O)N3CCN(c4ccccc4F)CC3)CC2=O)cc1 (stereo unspecified),.,.[0.0935 µM],.,.,.,.
NC(C(=O)O)c1cccc(O)c1 (stereo unspecified),/,.,.,.,/,/
Nc1nc2ccccc2cc1C(=O)NCc1cccs1,/,/,7.3µM,9.2µM,/,.
O=[N+]([O-])c1ccc(SCCc2ccncc2)cc1,.,.,20.6µM,?,.,.
COc1cccc(C2CC(=O)Nc3cc(OC)c(OC)cc32)c1 (stereo unspecified),.,.,.,.,.,.
COc1ccc(C(=O)/C=C2/C(=O)Nc3ccccc32)cc1OC,.,/,4.1µM,16µM,.,-82
CCOC(=O)N1CCN(CC(O)COc2cc(C)ccc2C(C)C)CC1 (stereo unspecified),.,.,8.2µM,.,.,.
CCOC(=O)N1CCc2c(sc3c2c(=O)n(-c2ccc(CC)cc2)c(=O)n3CC(=O)c2ccc(F)cc2)C1,.,.,?,13µM,.,/
COc1ccc2c(C)cc(SCC(=O)Nc3nsc(-c4ccccc4C)n3)nc2c1,.,.,15µM,?,.,/
O=C(Nc1cccc(-c2csc(Nc3cccc(C(F)(F)F)c3)n2)c1)c1ccccc1,?,.,?,?,.,.
O=C(Nc1cccc(-c2nc3ccccc3s2)c1)c1cc(=O)c2ccccc2o1,?,.,2.1µM,?,.,.
O=C(NCC1CCCO1)c1cc2c([nH]c3ccccc32)c(-c2cccc(Br)c2)n1 (stereo unspecified),.,/,2.9µM,2.6µM,.,?
COc1cc(CN(C(=O)c2ccc(OC(C)C)cc2)C2CCS(=O)(=O)C2)cc(OC)c1OC (stereo unspecified),.,.,.,.,.,/
O=C(/C(=C/O)N=Nc1ccccc1)c1cccs1,?,.,?,?,.,-74

# Screening results deposited in PubChem by National Center for Advancing Translational Sciences (NCATS).
